# High-throughput results (PubChem)
# Most compounds without a hit are left out; they make up all but 2.2% or so of the library.
# APP transl inh – APP translation inhibition; inhibition, % at 2 µM; 190,000 tested, 0.82% active; SH-SY5Y APP 5'UTR-luciferase reporter, luminescence;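 active means inhibition above a set limit, derived from the sample mean plus 3 SD, cut at about 45% in these data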
# KLF5 inhibitor – suppresses KLF5 promoter-driven expression. DLD-1 KLF5 promoter-luciferase reporter, luminescence. 290,000 tested, 0.23% active. inhibition, % at 5 µM;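 active means inhibition above a per-plate limit of that plate's mean compound inhibition plus 3 SD, cut at about 60% in these data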;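 further: 0% = DMSO wells and 100% = LY294002 at 200 µM; higher means less KLF5 promoter-driven luciferase light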
# aSyn 5UTR inh – 5' untranslated region of α-synuclein, MLPCN primary screen | alpha-synuclein 5'UTR reporter, inhibitor activity | inhibition, % (tested at 7.5 µM) | 300,000 tested, 0.82% active | AID 1813; in the data active means inhibition above about 60%;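 further: H4 neuroglioblastoma cells stably carrying SNCA 5'UTR luciferase fusion; 0% = DMSO wells and 100% = positive control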
# BaF3 parental – counter-screen for JAK2V617F inhibitors: parental Ba/F3 viability inhibitors | 220,000 tested, 1.1% active | inhibition, % at 5.6 µM | CellTiter-Glo ATP luminescence;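 active means inhibition above a per-campaign cutoff, the mean inhibition of all tested compounds plus 3 SD, cut at about 27% in these data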;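 further: 0% = DMSO wells and 100% = JAK Inhibitor I control wells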
# IEC-6 tox – counter-screen for KLF5 inhibitors: cytotoxicity in IEC-6 cells; 290,000 tested, 0.78% active; IEC-6 cytotoxicity, luminescence viability; inhibition, % at 5 µM; in the data active means inhibition above about 22%;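 further: 0% = plate median of test compound wells and 100% = cytotoxic reference compound wells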
# Ba/F3 V617F tox – loss of viability in JAK2V617F-driven Ba/F3 cells. Ba/F3 EpoR-JAK2V617F viability, ATP luminescence. inhibition, % at 5.6 µM. 220,000 tested, 1.1% active;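 active means inhibition above the campaign mean plus 3 SD over all tested compounds, cut at about 24% in these data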;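 further: cytokine-independent growth of Ba/F3 cells driven by EpoR plus mutant JAK2; 0% = DMSO-treated cells and 100% = JAK inhibitor I control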
# * = called active by the depositor; ? = inconclusive; nt = not tested or not shown.
SMILES,APP transl inh,KLF5 inhibitor,aSyn 5UTR inh,BaF3 parental,IEC-6 tox,Ba/F3 V617F tox
Cc1ccccc1C(=O)NNC(=O)CCCCC(=O)NNC(=O)c1ccccc1C,nt,nt,-16.1,nt,nt,nt
CCOc1ccc(NC(=S)Nc2ccccc2C2CC2)cc1,-5.8,-35.0,-6.1,80.6*,-1.3,0.5
O=C(NCc1ccccc1)c1cccc(COc2ccc3c(c2)CCC3)c1,-105.3,-85.2,16.8,4.3,8.4,2.0
CCn1c(SCc2ccccc2Cl)nc2nc3c(cc2c1=O)CCCC3,70.3*,-34.5,0.3,4.6,-4.0,2.1
CCOc1ccc(NC(=S)Nc2ccc(OC(F)(F)F)cc2)cc1,nt,7.2,5.3,50.7*,-0.7,62.9*
O=S(=O)(c1cccs1)N1CCN(Cc2nc3ccccc3s2)CC1,-5.4,-0.9,-7.3,5.1,5.4,1.6
O=C(Nc1ccc(CN2CCOCC2)cc1)c1cc2ccccn2n1,-86.1,-54.6,71.7*,1.4,6.9,2.9
CCN1CCN(CCCN(Cc2ccco2)C(=S)Nc2ccc(Cl)c(C)c2)CC1,-8.1,-15.6,0.6,27.9*,5.0,37.6*
CC(C)Cn1c(CCCNC(=O)c2ccco2)nc2ccccc21,nt,0.3,-8.1,nt,4.6,nt
O=C(/C=C/c1cccc(OCc2ccccc2)c1)c1cccnc1,87.2*,-8.2,4.3,2.4,3.6,-3.2
COC(=O)c1[nH]c(C)c(/C(O)=C2\C(=O)C(=O)N(CCN3CCOCC3)C2c2cccs2)c1C (stereo not given),nt,nt,8.5,nt,nt,nt
O=C(COc1ccc(S(=O)(=O)N2CCCC2)cc1Cl)NCc1cccnc1,nt,-35.7,-0.2,nt,0.3,nt
Cc1ccc2nc(SCC(=O)NC(=O)NCc3ccco3)[nH]c2c1,-4.0,21.8,-3.2,4.9,9.7,-0.4
CCOc1ccc(NC(=O)CN(C)C(=O)Cc2c(C)nc3ccccc3c2C)cc1OCC,nt,-37.0,-13.8,nt,-1.9,nt
Oc1ccccc1/C=N/Nc1ncc(Br)cn1,57.0*,-77.1,5.0,4.5,-5.2,2.8
Cc1ccnc2ccc(SC(F)(F)F)cc12,-2.4,-6.4,18.2,9.0,-2.8,1.2
CN1CCN(CC(=O)Nc2nc3c(s2)CCCC3)CC1,nt,-3.0,-18.1,1.5,2.5,-3.6
NS(=O)(=O)c1ccc(-c2ccc(/C=N/NC(=O)c3ccc([N+](=O)[O-])cc3)o2)cc1,nt,6.2,-11.8,49.7*,3.8,-0.7
O=[N+]([O-])c1ccc(C[n+]2ccc(Cc3ccccc3)cc2)cc1,-43.3,-17.8,13.2,37.4*,-1.2,12.6
COc1ccccc1OCC(=O)Nc1cccc(N(C)S(C)(=O)=O)c1,55.5*,-20.8,-8.7,1.9,-2.4,-2.0
CCC(=O)NC(c1ccc(OC)cc1)c1cc(Cl)c2cccnc2c1O (stereo not given),64.5*,-5.1,80.7*,-0.8,2.2,-2.1
O=S(=O)(c1ccc(Cl)cc1)N1CCN(Cc2ccc(O)c3ncccc23)CC1,33.6,6.1,77.2*,2.0,1.9,-0.3
Brc1ccccc1C1=Nn2c(nnc2-c2ccco2)SC1,nt,-8.0,14.3,3.3,1.7,-4.3
N#Cc1c(-c2cccs2)cc(-c2cccs2)[nH]c1=O,nt,-14.5,0.3,-1.8,-1.5,-3.4
CN(CC(=O)Nc1ccccc1C(F)(F)F)C(=O)C1=COCCO1,nt,nt,-2.5,nt,nt,nt
SMILES,APP transl inh,KLF5 inhibitor,aSyn 5UTR inh,BaF3 parental,IEC-6 tox,Ba/F3 V617F tox
Cc1ccc(Nc2cc(C)nn2-c2nc(C)cc(C)n2)cc1,6.1,23.6,29.5,6.0,30.1*,2.5
CCCC(=O)Nc1ccc(C(=O)N/N=C/c2ccc([N+](=O)[O-])o2)cc1,96.2*,-18.0,111.1*,4.2,1.3,1.7
Nc1nc(CCl)nc(Nc2ccccc2)n1,-15.1,-10.8,-53.2,4.9,-1.9,4.1
O=C(CSc1nnnn1C1CCCCC1)Nc1ccc(F)cc1,5.7,-29.2,-2.0,55.8*,-6.4,-2.5
OC1(c2cccs2)CN(c2ccc(Cl)cc2)C2=[N+]1CCCC2 (stereo not given),13.7,-45.2,-17.5,32.2*,0.7,16.7
Cn1c(=O)c2c(nc(Br)n2Cc2nnc(N)s2)n(C)c1=O,nt,-31.3,-45.8,-4.1,-1.6,0.4
c1ccc2[nH]c(-c3ccc4c(c3)OCO4)nc2c1,nt,nt,78.5*,nt,nt,nt
CCN(CC(=O)Nc1ccccc1C(F)(F)F)C(=O)CN1C(=O)NC2(CCCC2)C1=O,nt,nt,12.8,nt,nt,nt
COc1ccc(S(=O)(=O)N2CCN(C(=O)CNC(=O)c3ccc4c(c3)OCO4)CC2)cc1,nt,nt,5.8,nt,nt,nt
O=C1c2ccccc2C(=O)N1C/C=C/c1ccccc1,6.0,1.1,-8.2,7.9,-3.7,4.8
C[C@@H](NC(=O)[C@@H]1Cc2ccccc2CN1)C(=O)NCc1ccco1,nt,-13.2,11.7,nt,-0.4,nt
CCCCC(=O)Nc1ccc(C(=O)N2CCN(c3ccccc3OC)CC2)cc1,68.7*,-44.8,-40.2,11.2,-1.2,7.4
O=C(OCn1ncc(Br)c(Br)c1=O)c1c(F)cccc1F,95.5*,-38.7,?,66.8*,10.6,73.9*
CCCc1ccc(OCc2ccc(C(=O)N3CCSCC3)o2)cc1,nt,-94.6,-147.7,nt,-3.2,nt
Cc1cc(C(=O)NN)c2cc(Br)ccc2n1,75.0*,21.6,2.9,4.5,6.1,3.7
O=C(NCCO)c1cccc(S(=O)(=O)N2CCCCC2)c1,-1.1,-21.1,4.4,93.5*,-5.3,1.1
O=C(O)c1cccc(N/N=C/c2cccs2)c1,9.0,-72.7,95.8*,2.6,4.4,-1.2
O=c1[nH]cc(O)c(=O)[nH]1,nt,3.5,19.3,-2.9,0.5,3.6
COc1cccc(C2=NN(C(=O)c3ccco3)C(c3ccco3)C2)c1 (stereo not given),nt,-17.2,-31.9,nt,-1.8,nt
COc1cc2c(OC(C)=O)c3c(c(-c4ccc5c(c4)OCO5)c2cc1OC)C(=O)OC3,18.4,-3.1,113.0*,-1.6,6.4,22.3
O=c1[nH][nH]cc1C=Nc1ccc(Cl)cc1Cl,63.9*,-3.1,-52.8,4.6,0.2,3.9
Cn1c(=O)oc2cc(S(=O)(=O)N3CCCc4ccccc43)ccc21,37.5,20.4,0.0,44.7*,0.4,54.9*
COc1ccc(CN2CCN(C(=O)Cn3ncn4cccc4c3=O)CC2)c(OC)c1OC,nt,-13.3,-6.9,nt,-3.2,nt
O=C(O)c1ccc(N/N=C/c2ccc(OC(=O)c3cccc(Cl)c3)cc2)cc1,nt,-14.6,76.0*,-0.2,-2.3,-1.0
